PubChem BioAssay AID1211 (NMMLSC, 2008)
Calls of active or inactive are those of the source. The rule behind the calls is not given here.

Target: Estrogen receptor (Homo sapiens) (UniProt P03372)
Test: displacement of fluorescent estrogen from ERalpha – cell-based, Cos7 ERalpha-GFP, flow cytometry, primary screen (AID 1211);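 note: 0% = DMSO vehicle wells and 100% = no E2-Alexa633 signal left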
Details: fluorescent ligand competition, stronger effect = higher value

Chain of Estrogen receptor (Homo sapiens) (P03372 whole entry, looked up): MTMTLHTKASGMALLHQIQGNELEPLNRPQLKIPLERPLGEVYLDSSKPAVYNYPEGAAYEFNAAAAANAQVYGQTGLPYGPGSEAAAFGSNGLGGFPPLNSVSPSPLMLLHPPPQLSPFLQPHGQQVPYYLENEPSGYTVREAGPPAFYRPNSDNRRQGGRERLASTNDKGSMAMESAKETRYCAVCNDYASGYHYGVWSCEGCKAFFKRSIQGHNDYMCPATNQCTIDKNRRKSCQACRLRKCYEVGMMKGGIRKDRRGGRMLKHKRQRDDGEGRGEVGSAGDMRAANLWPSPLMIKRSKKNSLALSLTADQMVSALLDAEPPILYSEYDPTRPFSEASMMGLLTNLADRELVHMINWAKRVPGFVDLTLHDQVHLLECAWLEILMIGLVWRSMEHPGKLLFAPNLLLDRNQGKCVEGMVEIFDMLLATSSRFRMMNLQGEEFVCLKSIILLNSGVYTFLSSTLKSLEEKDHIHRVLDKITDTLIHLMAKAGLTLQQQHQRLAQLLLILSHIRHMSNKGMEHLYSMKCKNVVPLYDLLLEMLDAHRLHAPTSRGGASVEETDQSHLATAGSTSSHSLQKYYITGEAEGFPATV

Row | Structure (SMILES) | inhibition of ligand binding (at 10 µM) | inhibition of ligand binding (binding inhibition, at 0.1 µM) [%]
1 | Cc1c(Cl)cccc1NS(=O)(=O)c1ccc2c(c1)C1C=CCC1C(c1ccc(C(=O)O)cc1)N2 (stereo not given) | 55% (inactive) | 1
2 | CCn1c(=NC(=O)c2ccc(N3C(=O)CCC3=O)cc2)sc2c(OC)ccc(OC)c21 | 66% (active) | 32
3 | COc1ccc2c(c1)[nH]c1c(=O)n(N)cnc12 | 55% (inactive) | 20
4 | CCOC(=O)C1=c2/c(=C/c3ccccc3OC)c(N)c(C#N)n2C(=O)C(c2ccccc2OC)S1 (stereo not given) | 34% (inactive) | 21
5 | Cc1ccc(-c2nn(-c3ccccc3)cc2CSC(=N)N)cc1 | 26% (inactive) | 39
6 | Cc1cc(C)cc(OCC(=O)Nc2ccc(N3CCCC3)cc2)c1 | 80% (active) | 17
7 | COc1ccc(NC(=O)c2ccco2)cc1N | 2% (inactive) | 3
8 | O=c1[nH]cnc2c1sc1nc3c(c(-c4ccc(Cl)cc4)c12)CCC3 | 41% (inactive) | 9
9 | Cc1nnc(NC(=O)CSc2nc3c(c(=O)n2CCc2ccccc2)SC(C)C3)s1 (stereo not given) | 23% (inactive) | 61
10 | CCn1c(SCC(=O)Nc2ccc3c(c2)oc2ccccc23)nnc1-c1ccc(N)cc1 | 44% (inactive) | 10
11 | O=C1C=CC(O)(c2cc(=O)c3c(O)cc(O)cc3o2)C=C1 | 38% (inactive) | 42
12 | COc1ccc(NC(=O)CN(c2ccccc2)S(=O)(=O)N(C)C)cc1OC | 16% (inactive) | 16
13 | COc1cc(CCC(=O)OCC(=O)Nc2ncc(Cl)cc2Cl)cc(OC)c1OC | 3% (inactive) | 27
14 | O=C(CSc1ccc(Cl)cc1)c1ccco1 | 42% (inactive) | 65
15 | CCc1ccc(-c2nn(-c3ccccc3)cc2CSC(=N)N)cc1 | 22% (inactive) | 45
16 | COc1ccc(C2CC(c3cccs3)=NN2c2ccc(C=O)cc2)cc1 (stereo not given) | 58% (inactive) | 38
17 | CCOc1ccc(Nc2oc(-c3ccccc3Cl)nc2C#N)cc1 | 29% (inactive) | 35
18 | Cc1ccccc1Nc1nnc(SCC(=O)NCc2ccco2)s1 | 40% (inactive) | 11
19 | C=CCn1c(=O)c(C#N)cc2c(=O)n3ccccc3nc21 | 38% (inactive) | 42
20 | CC1(C)CCCN(C(=O)c2coc(=O)c(Br)c2)C1 | 33% (inactive) | 25
21 | O=C(c1cc2sccc2n1Cc1ccccc1)N1CCc2ccccc21 | 45% (inactive) | 20
22 | CC1CCCN(c2nc3c(c(=O)[nH]c(=O)n3C)n2Cc2ccccc2Cl)C1 (stereo not given) | 33% (inactive) | 58

Row | Structure (SMILES) | inhibition of ligand binding (at 10 µM) | inhibition of ligand binding (binding inhibition, at 0.1 µM) [%]
23 | CCn1c2ccccc2c2cc(NC(=O)CSc3nnc(-c4ccc(OC)cc4)n3N)ccc21 | 53% (inactive) | 17
24 | O=C(N/N=C/c1cccc(Oc2ccc([N+](=O)[O-])cc2[N+](=O)[O-])c1)c1cncc(Br)c1 | 21% (inactive) | 63
25 | Cc1ccc2nc(/C(C#N)=C\c3ccc(N4CCCCC4)c([N+](=O)[O-])c3)[nH]c2c1 | 55% (inactive) | 25
26 | CC12CCC(=O)N1C(C(=O)OCC(=O)Nc1sccc1C#N)CS2 (stereo not given) | 47% (active) | 89
27 | COc1ccc(Cl)cc1NC(=O)c1ocnc1C | 21% (inactive) | 3
28 | Cc1ccc2[nH]c(=O)c(C3C(C#N)=C(N)Oc4c3ccc3cccnc43)cc2c1 (stereo not given) | 27% (inactive) | 26
29 | Cc1ccnc(NS(=O)(=O)c2ccc(NC(=O)c3cc(-c4ccc(Br)cc4)nc4ccccc34)cc2)n1 | 49% (inactive) | 47
30 | Cc1cccc(N2CSC3=C(C#N)C(c4ccc(C)o4)CC(=O)N3C2)c1 (stereo not given) | 27% (inactive) | 13
31 | O=c1oc2ccccc2cc1-c1ccc(O)cc1O | 33% (inactive) | 18
32 | O=C1c2ccccc2C(=O)N1/N=C/c1ccc(O)c(O)c1 | 32% (inactive) | 23
33 | O=c1cc(O)c2sc(Nc3ccc(F)cc3)nc2[nH]1 | 9% (inactive) | 48
34 | O=C(Cn1nnc(-c2ccc3c(c2)OCO3)n1)NCc1ccco1 | 38% (inactive) | 62
35 | C[C@]12CC[C@@H]3c4ccc(O)cc4[C@@H](O)C[C@H]3[C@@H]1CC[C@@H]2O | 64% (active) | 78
36 | COc1ccc2[nH]c3nc(SCc4nnc(-c5ccc(C)cc5)o4)nnc3c2c1 | 64% (inactive) | 3
37 | O=C(NCCN1CCOCC1)c1cnn2c(-c3ccccc3)cc(-c3ccccc3)nc12 | 0% (inactive) | 8
38 | Cc1ccc(-n2nnnc2SCC(=O)Nc2ccc3c(c2)COC3=O)cc1C | 27% (inactive) | 9
39 | c1coc(-c2nn3c(-c4ccco4)nnc3s2)c1 | 15% (inactive) | 15
40 | O=C(COC(=O)CCOc1ccccc1)NCc1ccco1 | 50% (inactive) | 57
41 | COc1ccccc1-c1nnc2sc(-c3cnccn3)nn12 | 52% (inactive) | 3
42 | O=C(CSc1nc2scc(-c3ccco3)c2c(=O)n1-c1ccccc1)NCC1CCCO1 (stereo not given) | 0% (inactive) | 21
43 | CCn1c(SCC(=O)c2ccc(O)c(O)c2)nnc1-c1ccccc1OC | 54% (inactive) | 16
44 | CCCc1cc(-n2ccnc2)n2c(nc3ccccc32)c1C#N | 14% (inactive) | 50

Row | Structure (SMILES) | inhibition of ligand binding (at 10 µM) | inhibition of ligand binding (binding inhibition, at 0.1 µM) [%]
45 | COc1ccc2[nH]c3c(c2c1)CCn1c-3nc2ccccc2c1=O | 25% (inactive) | 36
46 | COc1ccccc1N1CCN(C(=O)c2ccc3nc(-c4ccco4)c(-c4ccco4)nc3c2)CC1 | 36% (active) | 82
47 | Cc1nn(-c2ccccc2)c(Cl)c1/C=N/Nc1ccc(S(=O)(=O)Nc2ccccc2C(=O)O)cc1[N+](=O)[O-] | 38% (inactive) | 12
48 | Cc1nnc(NC(=O)Cc2cccs2)s1 | 44% (inactive) | 42
49 | CCCN(CCC)S(=O)(=O)c1ccc(NC(=O)Cc2cccs2)cc1 | 34% (inactive) | 18
50 | CN(C)C(=O)c1ccc2c(c1)C1C3CCC(C3)C1C(c1ccccc1)N2 (stereo not given) | 0% (inactive) | 24
51 | Cn1c(C(=O)Nc2ccc3c(c2)OCO3)cc2c(=O)n(C)c3ccccc3c21 | 26% (inactive) | 15
52 | O=C(CCCn1c(=S)[nH]c2ccccc2c1=O)N1CCN(c2cccc(Cl)c2)CC1 | 55% (inactive) | 15
53 | Nc1ccc(/C=C/C(=O)c2ccco2)cc1 | 9% (inactive) | 11
54 | O=C(Nc1sc2c(c1C(=O)O)CCC2)c1ccccc1 | 15% (inactive) | 61
55 | CCC(=O)Oc1ccc(/C(CC)=C(\CC)c2ccc(OC(=O)CC)cc2)cc1 | 77% (active) | 86
56 | CC(Oc1ccc(Cl)cc1Cl)C(=O)Nc1ccc2oc(-c3ccncc3)nc2c1 (stereo not given) | 48% (inactive) | 40
57 | COc1cccc2cc3c(=O)n(-c4ccccc4)nc-3oc12 | 47% (inactive) | 23
58 | Cc1ccc(Nc2nnc(SCC(=O)NCc3ccco3)s2)cc1 | 10% (inactive) | 12
59 | CCn1c(SCC(=O)Nc2cccc(F)c2)nnc1-c1cc2cc(Br)ccc2o1 | 26% (inactive) | 35
60 | O=C(Nc1ccc(-c2nc3ccc(NC(=O)c4cccs4)cc3[nH]2)cc1)c1cccs1 | 39% (inactive) | 20
61 | O=C(Cc1cccs1)Nc1nnc(Cc2ccccc2)s1 | 33% (inactive) | 31
62 | Cc1cc(-c2nn3c(-c4ccccc4)nnc3s2)c2ccccc2n1 | 23% (inactive) | 24
63 | Cc1oc2c(C)c(O)ccc2c(=O)c1N1C(=O)c2ccccc2C1=O | 9% (inactive) | 52
64 | O=C(CSc1nc(C2CCCCC2)n(-c2ccccc2)n1)NCC(F)(F)F | 41% (inactive) | 46
65 | O=C(O)c1ccc2c(c1)-c1nc3ccccc3n1C2=O | 32% (inactive) | 5
66 | O=C(Nc1nc(-c2nc3ccccc3s2)cs1)C1COc2ccccc2O1 (stereo not given) | 33% (inactive) | 11

Row | Structure (SMILES) | inhibition of ligand binding (at 10 µM) | inhibition of ligand binding (binding inhibition, at 0.1 µM) [%]
67 | Cc1cc(N)ccc1N=Nc1c(C)n(C)n(-c2ccccc2)c1=O | 44% (inactive) | 3
68 | Cc1nnc(Oc2ccccc2F)c2ccccc12 | 36% (inactive) | 57
69 | Cc1ccc(C)c(/C(O)=C2/C(=O)C(=O)N(CCN3CCOCC3)C2c2ccco2)c1 (stereo not given) | 0% (inactive) | 52
70 | O=C(CSc1nnc(Nc2ccccc2F)s1)NCc1ccco1 | 3% (inactive) | 3
71 | CCOC(=O)N1CCN(c2ccc(O)cc2)CC1 | 57% (inactive) | 56
72 | Cc1ccc(S(=O)(=O)NCCn2c(C)cc3ccccc32)cc1 | 49% (inactive) | 17
73 | Cc1ccc(NC(=O)CSc2nc3ccccc3c3nc4ccccc4n23)cc1 | 60% (inactive) | 27
74 | C[C@]12CC[C@@H]3c4ccc(O)cc4C(=O)C[C@H]3[C@@H]1CC[C@@H]2O | 78% (active) | 88
75 | Oc1c(C=Nc2cccc3cccnc23)sc2ccccc12 | 40% (inactive) | 21
76 | Oc1ccc(-c2cn3cc(C(F)(F)F)ccc3n2)cc1 | 29% (inactive) | 7
77 | COc1ccc(-c2nnc(-c3cc4c(ccc5ccccc54)oc3=O)o2)cc1 | 58% (inactive) | 35
78 | CCCCNS(=O)(=O)c1ccc(NC(=O)C(Sc2ccccc2)c2ccccc2)cc1 (stereo not given) | 25% (inactive) | 21
79 | COc1ccc(C2Nc3ccccc3C(=O)N2c2ccccc2)cc1Cn1cc([N+](=O)[O-])cn1 (stereo not given) | 29% (inactive) | 12
80 | Cc1cc(C)nc(NC(=O)CSc2nn(C)c(=S)s2)n1 | 23% (inactive) | 34
81 | Nc1ccc2nc(-c3cccnc3)[nH]c2c1 | 44% (inactive) | 26
82 | CCc1oc2c(C)c(O)ccc2c(=O)c1-c1ccc2ccccc2n1 | 14% (inactive) | 54
83 | CC(=O)c1cccc(NC(=O)Cc2cccs2)c1 | 3% (inactive) | 40
84 | Cc1cnc(C(=O)OCC(=O)c2csc(N3CCCCC3)n2)cn1 | 17% (inactive) | 63
85 | CCc1ccc(Nc2nc(N)nc(CSc3nnnn3-c3ccccc3)n2)cc1 | 49% (inactive) | 16
